Results as given in PubChem BioAssay AID493247 (Broad Institute, 2011).
Measured potencies and affinities stand elsewhere. Inconclusive results are not listed. A number with no mark means an inactive call.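 How the source made its calls: active means falling luminescence with a fitted half-effect concentration at most ten times the top dose in every repeat; inconclusive means repeats disagree, poor fit, or flat moderate signal drop; inactive means the rest.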

Experiment: NIH/3T3 cell viability loss – mouse embryonic fibroblasts, dry powder, set 2, cytotoxicity control, dose response (AID 493247)
Details: NIH/3T3 cytotoxicity, CellTiter-Glo ATP luminescence, 90 h; series mostly up to 19.5 µM; activity change, negative = cytotoxic: at the top concentration

| SMILES | activity change, negative = cytotoxic [%] |
| --- | --- |
| CCCNC(=O)C1(C)CCCN(C(=O)Cc2ccc(OC)c(OC)c2)C1 (stereo unspecified) | 3.6 |
| CCNC(=O)C1(C)CCCN(Cc2cccc(Oc3ccccc3)c2)C1 (stereo unspecified) | -2.58 |
| COc1ccc(CCN2CC(C(=O)NCc3ccc(F)cc3)CC2=O)cc1OC (stereo unspecified) | 11.9 |
| COc1ccc(CN2CCCC(C(=O)N3CCCC3)C2)c(OC)c1OC (stereo unspecified) | 3.82 |
| CCNC(=O)C1(C)CCN(C(=O)c2ccc(OC)c(OC)c2)C1 (stereo unspecified) | 8.84 |
| COc1ccc(CCNC(=O)C2CCCCC2)cc1OC | 12.5 |
| CCNC(=O)C1CCCN(C(=O)c2cc(OC)c(OC)c(OC)c2)CC1 (stereo unspecified) | 3.32 |
| COc1ccc(CCN(C)C(=O)C2CCCN(Cc3ccccc3C)C2)cc1OC (stereo unspecified) | 3.81 |
| CCCNC(=O)C1(C)CCCN(C(=O)c2ccc(OC(F)F)cc2)C1 (stereo unspecified) | -13.5 |
| O=C(CNC(=O)c1ccco1)N/N=C/c1ccc([N+](=O)[O-])o1 | 2.12 |
| CN(Cc1ccccc1)C(=O)C1CCCN(Cc2ccccc2)C1 (stereo unspecified) | -26.8 |
| CCNC(=O)C1(C)CCCN(C(=O)Cc2ccc(OC)c(OC)c2)C1 (stereo unspecified) | -10.4 |
| COCCNC(=O)C1(C)CCCN(C(=O)c2cc(OC)c(OC)c(OC)c2)C1 (stereo unspecified) | -5.22 |
| CCCNC(=O)C1(C)CCN(C(=O)Cc2ccc(OC)c(OC)c2)C1 (stereo unspecified) | 3.33 |
| COc1cc(CN2CCC(C(=O)NC(C)c3ccc(OC)c(OC)c3)CC2)cc(OC)c1 (stereo unspecified) | -5.63 |
| COc1cc2c(cc1OC)C(C)N(CCC(N)=O)CC2 (stereo unspecified) | 2.04 |
